Activity change, less the hit threshold data for 98 molecules are collected here from PubChem BioAssay AID1942 (Johns Hopkins Ion Channel Center, 2009).

Each structure is given as a SMILES string. Screen size: about 2,400 compounds; about 580 (24%) were called active.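 The calls were made as follows: active = activity change at or above the mean plus 3 SD of buffer wells without dofetilide, per plate; inactive = the rest.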 These entries were drawn from the full list.

Sequence of Potassium voltage-gated channel subfamily KQT member 2 (Rattus norvegicus) (O88943 whole entry, looked up): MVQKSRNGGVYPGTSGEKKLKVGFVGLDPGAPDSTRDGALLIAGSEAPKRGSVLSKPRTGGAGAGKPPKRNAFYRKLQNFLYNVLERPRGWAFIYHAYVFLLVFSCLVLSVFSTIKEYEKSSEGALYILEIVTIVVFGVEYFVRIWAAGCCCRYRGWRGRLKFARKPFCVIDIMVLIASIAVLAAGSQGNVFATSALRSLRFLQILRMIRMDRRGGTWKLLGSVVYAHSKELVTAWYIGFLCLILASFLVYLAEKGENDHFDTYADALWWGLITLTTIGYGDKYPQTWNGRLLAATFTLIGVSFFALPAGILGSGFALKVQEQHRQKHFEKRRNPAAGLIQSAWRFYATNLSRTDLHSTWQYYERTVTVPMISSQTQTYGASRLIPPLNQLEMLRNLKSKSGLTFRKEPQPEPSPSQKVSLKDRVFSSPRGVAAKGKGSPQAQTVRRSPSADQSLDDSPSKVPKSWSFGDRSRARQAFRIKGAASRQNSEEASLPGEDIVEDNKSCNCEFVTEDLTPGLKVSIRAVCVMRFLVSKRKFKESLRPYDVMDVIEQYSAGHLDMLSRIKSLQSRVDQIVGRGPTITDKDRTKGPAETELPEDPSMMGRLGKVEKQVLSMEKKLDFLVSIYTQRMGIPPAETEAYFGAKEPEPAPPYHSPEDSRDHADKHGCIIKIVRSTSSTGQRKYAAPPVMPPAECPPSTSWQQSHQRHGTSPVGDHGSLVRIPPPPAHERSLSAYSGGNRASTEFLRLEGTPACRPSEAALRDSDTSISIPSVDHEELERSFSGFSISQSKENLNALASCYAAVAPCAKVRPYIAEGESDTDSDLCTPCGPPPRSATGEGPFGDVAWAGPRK

This experiment has as its target Potassium voltage-gated channel subfamily KQT member 2 (Rattus norvegicus) (UniProt O88943). The experiment in a line: rat KCNQ2 channel activation by compounds alone, confirmation, counter-screen for hERG block protector project, cell-based, CHO, FluxOR thallium flux (AID 1942).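 Also: normalized value minus buffer-control mean plus three SD of buffer wells.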 To be noted: CHO-KCNQ2 cells, FluxOR thallium flux fluorescence; at 10 µM; stronger effect = higher value. A general note: Counterscreens check selectivity or assay interference.
On to `Cc1cc(=O)oc(C)c1C(=O)NCCC(C)C`, for which the activity change, less the hit threshold was -6.2% (inactive).
Turning to `CCNC(=O)NC1c2ccccc2CSc2ccccc21` (stereo not drawn), the activity change, less the hit threshold was -20.6% (inactive).
As for `O=C1c2ccccc2C(=O)N1Cc1ccco1`, the activity change, less the hit threshold is -11.8% (inactive).
For `CC(C)C(NC(=O)c1ccccc1)C(=O)N/N=C\c1ccco1` (stereo not drawn) the value was -20.2% (inactive).
In the case of `O=C(COc1ccc(Cl)cc1Cl)NC(=S)N1CCCc2ccccc21`, the activity change, less the hit threshold was -13.8% (inactive).
Then `c1ccc(-c2ccnc3nc(N4CCN(c5ccccc5)CC4)nn23)cc1`, with -26.3% (inactive); and `COc1ccc(NC(=O)N2CCN(c3ccc([N+](=O)[O-])cc3)CC2)cc1OC`, with -23.2% (inactive).
Turning to `CCOC(=O)C(C)Sc1nc2c(c(-c3cccs3)c1C#N)CCC2` (stereo not drawn), the activity change, less the hit threshold was -15.1% (inactive).
For `CCN(CC)C(=O)CN1C(=O)c2cccc3cccc(c23)C1=O` the value was -24.8% (inactive); for `COc1ccc(Cc2c(O)nc(SCC(=O)NC(C)(C)C)[nH]c2=O)cc1`, -19.2% (inactive).
For `CCN(Cc1ccc(OC)c(F)c1)C(=O)C1CCCO1` (stereo not drawn) the value was -7.1% (inactive); for `CCN1C(=O)C2(/C(=C(\O)c3ccc4c(c3)OCCO4)C(=O)C(=O)N2CCCOC)c2ccccc21` (stereo not drawn), -12.7% (inactive).
For `CCOC(=O)C1=NN(C(=O)c2ccc(C)cc2)C(O)(c2ccc(Cl)cc2)C1` (stereo not drawn) the value was 88.1% (active); for `CSc1nc(-c2ccccc2)[nH]c(=S)c1C(C)=O`, 72.6% (active); for `CCCCn1c(=S)[nH]c2ccccc2c1=O`, 3.1% (active).
Take `CCOc1ccc(-c2cccc(NC(=O)c3ccc(Br)o3)c2)nn1`: the activity change, less the hit threshold is -30.4% (inactive).
Consider `CCN(CC)C(=S)NC(=O)c1ccc(Cl)cc1Cl`, for which the activity change, less the hit threshold is 9% (active).
Then `CC1=Nc2ccc(C)cc2/C1=C/c1c(N)n2c(S(=O)(=O)C(C)C)nsc2nc1=O`, with -27% (inactive).
For `CC1(C)Cc2c(sc(NC(=O)C(=O)N3CCCC3)c2C#N)CO1` the value was -3.6% (inactive); for `Cc1[nH]n2c(=O)cc(C(C)C)nc2c1-c1ccccc1`, -3.3% (inactive); for `COc1ccc(C(=O)NC(=S)N2CCC(C)CC2)cc1`, -13.2% (inactive).
With `CCOc1cc(-n2ncc(C#N)c2N)nc(SC)n1`, the activity change, less the hit threshold was -21.7% (inactive).
Take `COc1ccc(OC)c(NC(=O)C(=O)NNC(=O)c2cccs2)c1`: the activity change, less the hit threshold was -6.1% (inactive).
For the molecule `Cc1ccc(C)c(NC(=S)NC(=O)c2cncc(Br)c2)c1`, the activity change, less the hit threshold was -2.9% (inactive).
Then `Cc1ccc(NC(=S)c2nc3ccccc3s2)cc1`, with -9.6% (inactive).
For `O=C(Nc1ccc2[nH]c(=S)sc2c1)Nc1ccccc1F` the value was -19% (inactive); for `CCN(CC)c1ccc(/C=c2\sc3nnc(-c4ccccc4Cl)n3c2=O)cc1`, -31.7% (inactive); for `COC(=O)c1ccc(CSc2ncnc3sc(C)c(C)c23)o1`, -6.5% (inactive).
For `C/C(=N\NC(=O)COc1ccc(C)cc1C(C)C)c1ccc(-n2ccnc2)cc1`, the activity change, less the hit threshold was -22.3% (inactive).
In the case of `CCCSc1cc(NCCOC(C)=O)c([N+](=O)[O-])c2nonc12`, the activity change, less the hit threshold is -13.1% (inactive).
In the case of `Cc1nn(CC(=O)Nc2ccc(C(=O)N3CCCC3)cc2)c(=O)c2ccccc12`, the activity change, less the hit threshold was 11.5% (active).
Then `C=CCn1c(O)c(N=NC(=S)Nc2ccc(OC)c(Cl)c2)c2ccccc21`, with 3.8% (active); and `Cc1nc(-c2ccccc2)cn(O)c1=O`, with -1% (inactive).
`COc1ccc(-n2c(SCc3ccccn3)nc3c(c2=O)SCC3)cc1OC`: the activity change, less the hit threshold is -2.7% (inactive).
Regarding `O=c1c(C(c2ccc(O)cc2)c2c(O)nc3n(c2=O)CCS3)c(O)nc2n1CCS2`, the activity change, less the hit threshold was -11.7% (inactive).
For `CC(=O)c1ccc(N2CCN(C(=O)Cc3ccccc3)CC2)c(F)c1` the value was -28% (inactive); for `S=c1nc(COc2ccccc2)[nH]c2ccccc12`, 131% (active).
`Fc1cccc2sc(Nc3nc4c(F)cccc4s3)nc12`: the activity change, less the hit threshold is 0.7% (active).
For `CC1CCN(C(=S)NC(=O)c2cccs2)CC1` the value was 2.2% (active); for `Cc1cccc(NC(=S)NC(=O)c2ccc(Br)o2)c1C`, 12.7% (active).
For `Cc1ccc(-c2noc(CCC(=O)NC3CCCC3)n2)cc1` the value was -9.6% (inactive); for `CC(=O)c1c(C)[nH]c(-c2ccccc2)nc1=S`, -7.7% (inactive).
Then `CCOC(=O)N1CCN(C(=O)c2ccc(CN(c3ccc(C)c(C)c3)S(C)(=O)=O)cc2)CC1`, with -15.6% (inactive).
Regarding `Cc1noc(C)c1-c1nnc(-c2ccc(C(F)(F)F)cc2)o1`, the activity change, less the hit threshold was -9.9% (inactive).
Take `CCCNC(=O)CN1C(=O)NC(Cc2c[nH]c3ccccc23)C1=O` (stereo not drawn): the activity change, less the hit threshold is -17.5% (inactive).
Regarding `COc1cc(C2NC(=O)NC(C)=C2C(=O)OCC2CCCCC2)ccc1O` (stereo not drawn), the activity change, less the hit threshold was -7.2% (inactive).
For `COc1ccc(Cl)cc1C(=O)Nc1cccnc1Cl`, the activity change, less the hit threshold is -15.9% (inactive).
On to `O=C(O)C1CCN1C1CCCCC1` (stereo not drawn), for which the activity change, less the hit threshold is -22.9% (inactive).
As to `Cc1ccc(N=C2NC(=O)/C(=C/c3cccs3)S2)cc1C`, the activity change, less the hit threshold was -6.4% (inactive).
Turning to `CCc1ccc(NC(=O)C(=O)NNC(=O)c2cccs2)cc1`, the activity change, less the hit threshold is 67.5% (active).
For `COc1ccc(-c2c(C#N)c(SCC(=O)c3cc4ccccc4oc3=O)nc(C)c2C(=O)Nc2ccccc2)cc1` the value was -11.8% (inactive).
As to `O=C(NCc1ccccc1)C(=O)Nc1nc(C23CC4CC(CC(C4)C2)C3)cs1`, the activity change, less the hit threshold is -21.1% (inactive).
For `OCCN1CCN(c2ncnc3c2sc2nc(N4CCOCC4)c4c(c23)CCC4)CC1` the value was -19.1% (inactive); for `Cc1cc(N2CCN(C)CC2)nc(N2CCOCC2)n1`, -10% (inactive); for `COc1cc(C2C(C#N)=C(N)Oc3c2ccc2ccccc32)ccc1OCC(=O)Nc1ccc(C)cc1` (stereo not drawn), -15.1% (inactive).
Then `Cc1cccc(NC(=S)NC(=O)c2ccco2)c1C`, with 54.7% (active); and `CCn1c2ccccc2c2cc(NC(=O)COc3ccccc3)ccc21`, with -20.7% (inactive); and `Cc1ccc(CN2CCN(CC(=O)NC(C)c3ccc4c(c3)OCCO4)C2=O)cc1` (stereo not drawn), with 16.9% (active).
Then `Cc1ccc(C(=O)N/N=C(/CC(=O)c2cccs2)C(F)(F)F)cc1`, with 5.2% (active); and `COc1ccc(C(=O)Nc2ccc(-n3nncc3C(C)(C)C)cc2)cc1`, with 17.5% (active).
For the molecule `CCc1nc2sc3c(c2c(=S)[nH]1)CC(C)(C)OC3`, the activity change, less the hit threshold was -13.3% (inactive).
In the case of `Cc1cc(C)c(C(=O)c2ccc(C(=O)N3CCCCC3)cc2)c(C)c1`, the activity change, less the hit threshold is 9.9% (active).
Then `CCOc1ccccc1NC(=O)C(=O)CC(=O)c1ccc(OC)cc1`, with -5.2% (inactive).
Then `CCC(=O)Nc1cc(-c2nnc(OC)c3ccccc23)ccc1N1CCOCC1`, with -7.7% (inactive); and `C=CCOc1ccccc1/C=c1\sc2nc(=O)c(C)nn2c1=O`, with -17.3% (inactive).
For `COc1cccc(NC(=S)NC(C)c2ccc(OC)c(OC)c2)c1` (stereo not drawn) the value was -23.4% (inactive); for `CC(=O)c1sc(-c2ccc(F)cc2)cc1NS(=O)(=O)c1ccc(C)cc1`, -14.9% (inactive); for `C/C(=N\Nc1nc2ccccc2s1)c1cccs1`, -9.9% (inactive).
As to `OC(CNCCc1ccc(C(F)(F)F)cc1)COc1cccc2ccccc12` (stereo not drawn), the activity change, less the hit threshold was -39.6% (inactive).
On to `N#Cc1ccc(-c2ccc(OCC(=O)Nc3cccnc3)cc2)cc1`, for which the activity change, less the hit threshold was -9.1% (inactive).
Take `O=C(COC(=O)c1ccc(Br)o1)NC1CCCCC1`: the activity change, less the hit threshold was -6% (inactive).
For `O=C(NC(=S)Nc1cc(C(F)(F)F)ccc1Cl)c1ccccc1` the value was -6.4% (inactive); for `Fc1ccc(N2CCN(c3ccc4c(C(F)(F)F)cc(C(F)(F)F)nc4n3)CC2)cc1`, -19.8% (inactive).
For `O=C(NC(=S)Nc1cc(C(F)(F)F)ccc1N1CCOCC1)c1ccco1` the value was -11.4% (inactive); for `CCC[C@H]1COCCS(=O)(=O)N1Cc1ccc(Br)cc1`, -9.4% (inactive).
For `CCn1ncc(Cl)c1C(=O)NC(=S)Nc1ccccc1Br` the value was 29.9% (active); for `O=S(=O)(c1ccc(F)c(F)c1)N1CCN(c2ncccn2)CC1`, -26% (inactive).
Take `COC(=O)CSc1nc2c(c(-c3ccc(C)o3)c1C#N)CCCC2`: the activity change, less the hit threshold was 7.4% (active).
Consider `COc1ccc(NC(=O)c2cc(S(=O)(=O)N3CCOCC3)ccc2N2CCOCC2)cc1`, for which the activity change, less the hit threshold was -16.6% (inactive).
As to `CCC(C)Sc1nc2c([nH]c3ccccc32)c(=O)n1C` (stereo not drawn), the activity change, less the hit threshold is -19.6% (inactive).
For `CCOc1cc(Br)c(C(=O)O)cc1OC` the value was -13.8% (inactive); for `Cc1nn(-c2cccc(C(F)(F)F)c2)c(Cl)c1/C=N/Nc1cccc(C(=O)O)c1`, 17.9% (active); for `O=C(NC(=S)Nc1ncc(Br)cc1Br)c1ccccc1`, -0.7% (inactive).
For `O=C(Nc1nc(=S)ss1)c1ccc(Cl)cc1Cl` the value was 100% (active); for `Cc1ccc2nc(SCC(=O)N3CCCCCC3)nc(=O)n2c1`, -23.7% (inactive); for `Cc1ccc(C(=O)NC(=S)N(C)C2CCCCC2)cc1`, 5.4% (active).
`O=C1C=C(NCCN2CCOCC2)C(=O)c2cnccc21`: the activity change, less the hit threshold is -10.1% (inactive).
Then `Nc1nonc1-n1nnc(C(=O)N/N=C/c2cccc(Cl)c2Cl)c1CN1CCCC1`, with -9.3% (inactive).
For the molecule `O=C(NCc1cccnc1)c1ccc(NS(=O)(=O)c2ccc(F)cc2)cc1`, the activity change, less the hit threshold is -4.9% (inactive).
Then `O=C(Nc1ccccc1C(=O)O)c1cncc(Br)c1`, with -3% (inactive); and `Cc1cc(Cl)c(S(N)(=O)=O)cc1OCC(=O)NC1CCCCC1`, with -7.9% (inactive).
For `O=c1c2cccnc2[nH]c(=S)n1CCC1=CCCCC1` the value was 48.1% (active); for `Cc1cccc(OCC(=O)NC(=S)N2CCCc3ccccc32)c1`, -23.9% (inactive).
Then `O=c1c2[nH]c3ccccc3c2nc2n1CCCS2`, with 9.5% (active); and `O=c1c2ccccc2nc(-c2ccccc2)n1O`, with -9.4% (inactive).
Take `Cc1ccc(C(C)C)cc1OCCn1cncn1`: the activity change, less the hit threshold is -20.3% (inactive).
For `CN(C)c1ccc(NC(=O)CCCc2ccccc2)cc1` the value was 0.2% (active).
Then `COC(=O)/C=C1\S/C(=N/N=C/c2ccco2)NC1=O`, with -11% (inactive).
